High-throughput results from PubChem BioAssay.
The list is not random: actives were taken first. Their share in the collection is about 8%.
HCV inh = blocks hepatitis C virus; Huh7.5.1 HCVcc-Cre infection, luciferase reporter, 44 h; Potency, µM (titrated, usually from 41.8 µM), usual class: inhibitors; 340,000 tested, 3.4% active; AID 651820; active means well fitted inhibition curve with a large enough effect; inconclusive means small, poorly fitted or top-dose-only effect, or another doubt; inactive means no such curve, though single readings can be large or run the other way
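Antiviral activity was scored by luciferase reporter output from cells infected with HCVcc-Cre (~0.5 moi) in presence of compound, 44 h infection period, cells seeded 1,000/well 4 h prior.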
HCMV antiviral = blocks human cytomegalovirus replication; HFF cells, HCMV-luciferase reporter, 72 h; active compounds read low; activity change, negative = inhibition, % at 57.5 µM; 410,000 tested, 4.5% active; AID 1259415; in the data active means activity change below about -60%; inconclusive means no clear call, values can overlap the other calls; inactive means above about -39%
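Cell-based, HFFs, 1000 cells/well, 16 h 37C; cpds in DMSO + HCMV-luc, MOI 1 PFU/cell; 72 h 37C; OneGlo luminescence after 5 min RT; norm. to buffer vs Salinomycin 10uM.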
Marburg entry inh = inhibitors of Marburg virus binding or cell entry; Marburg virus pseudotyped entry inhibition, cell reporter; 300,000 tested, 1.8% active; Potency, µM (highest dose often 37.8 µM), usual class: inhibitors; calls by dose curve; tested in HEK293 cells
FMDV antiviral = foot and mouth disease virus antiviral activity | 410,000 tested, 1.2% active | Potency, µM (top dose mostly 57.9 µM), actives largely listed as inhibitors | FMDV antiviral cell-based qHTS; calls by dose curve; tested in HEK293T cells; further: read-out not given here; nearly all actives have a fitted effect of over 45% in size
Lassa entry inh = inhibitors of Lassa virus binding or cell entry; 300,000 tested, 1.2% active; Potency, µM (highest dose often 37.9 µM), actives largely listed as inhibitors; Lassa virus pseudotype entry inhibition, cell reporter; calls by dose curve; tested in HEK293 cells; further: nearly all actives have a fitted effect of over 50% in size
SARS PLpro yeast = blocks SARS-CoV papain-like protease in a yeast assay; S. cerevisiae expressing SARS-CoV PLpro, growth rescue; Potency, µM (top dose mostly 32.9 µM), most hits filed as activators; 330,000 tested, 0.19% active; AID 485353; calls by dose curve; further: nearly all actives have a fitted effect of over 55% in size
Hits are given with their value.

CC1=NN(/C(=N\c2nnc(C)s2)Nc2ccc(C(C)(C)C)cc2)[C@H](c2ccc(C)cc2)S1 was read as HCV inh inactive, HCMV antiviral inactive, Marburg entry inh 8.2µM, FMDV antiviral inactive, Lassa entry inh inactive and SARS PLpro yeast inactive.
Screening CCN(CC)C(=O)c1sc2nc(-c3cccs3)cc(-c3ccc(Cl)cc3)c2c1N returned HCV inh inconclusive, HCMV antiviral inactive, Marburg entry inh inconclusive, FMDV antiviral inactive, Lassa entry inh inactive and SARS PLpro yeast inactive.
For CCOC(=O)OC[C@H]1O[C@H](C#Cc2ccc(C)cc2C)C=C[C@@H]1OC(=O)OCC the results were Marburg entry inh inactive.
For CSc1ccc(CCNC(=O)c2cc(C)nc3c2c(C)nn3-c2ccccc2)cc1 the results were HCMV antiviral inactive, FMDV antiviral inactive and Lassa entry inh inactive.
Cc1ccc(NC(=O)c2oc3ccc(S(=O)(=O)N4CCCCCC4)cc3c2C)cc1Cl was read as HCMV antiviral inactive, FMDV antiviral inconclusive and Lassa entry inh inactive.
Screening CC(=O)Nc1ccc(CNc2nc(NC(C)C)nc3cc(-c4ccccc4)sc23)cc1 returned HCMV antiviral -98 and FMDV antiviral inactive.
Screening O=C(Cn1nc2ccccc2n1)N1CCOc2ccc(CN3CCc4sccc4C3)cc2C1 returned FMDV antiviral inactive.
CCOc1ccc(CNC(=O)c2ccc3[nH]c(C)c(C)c3c2)cc1OC was read as HCMV antiviral active, FMDV antiviral inactive and Lassa entry inh inconclusive.
`CCN(C(=O)c1ccc(C(C)(C)C)cc1)c1nnc(Cn2nnc3ccccc32)s1` gave HCV inh 1µM, HCMV antiviral -65, Marburg entry inh inconclusive, FMDV antiviral inconclusive, Lassa entry inh inconclusive and SARS PLpro yeast inactive.
`O=C(c1c[nH]c2ccccc12)C(Cl)c1ccccc1` (stereo unspecified) gave HCV inh inactive, HCMV antiviral -100, FMDV antiviral inconclusive and SARS PLpro yeast inactive.
For COc1cc(NC(=O)c2cc(-c3ccccc3)nc3c2cnn3C(C)C)cc(OC)c1OC the results were HCV inh inconclusive, FMDV antiviral inconclusive and SARS PLpro yeast inactive.
COc1ccc(CCNC(=O)COC(=O)CSc2ccc([N+](=O)[O-])cc2)cc1OC was read as HCV inh inactive, HCMV antiviral inactive, Marburg entry inh inconclusive, FMDV antiviral inactive, Lassa entry inh inactive and SARS PLpro yeast inactive.
For Cc1cccc(COc2ncnc3nc[nH]c23)c1 the results were HCV inh 3.98µM, HCMV antiviral inactive, Marburg entry inh inactive, FMDV antiviral inactive, Lassa entry inh inconclusive and SARS PLpro yeast inactive.
For S=C(Nc1ccc(Oc2ccc(NC(=S)NC3CCCCC3)cc2)cc1)NC1CCCCC1 the results were HCV inh inconclusive, HCMV antiviral inconclusive, Marburg entry inh inconclusive, FMDV antiviral inactive, Lassa entry inh inconclusive and SARS PLpro yeast 11µM.
`Cc1ccc(S(=O)(=O)N2CCN(CC(=O)N/N=C\c3ccc(Cl)c([N+](=O)[O-])c3)CC2)cc1` gave HCV inh 4.5µM, HCMV antiviral inconclusive, Marburg entry inh inconclusive, FMDV antiviral inactive, Lassa entry inh inactive and SARS PLpro yeast inconclusive.
Screening CC(C)(C)NCC(O)COc1ccccc1C(=O)CCc1ccccc1 (stereo unspecified) returned HCV inh inactive, HCMV antiviral inconclusive, Marburg entry inh 10.3µM, Lassa entry inh inactive and SARS PLpro yeast inactive.
For Cc1ccc(CN(Cc2cccn2-c2nnc(N3CCCC3=O)s2)C(=O)Nc2ccc(F)cc2)cc1 the results were HCMV antiviral inactive, Marburg entry inh inactive and FMDV antiviral inactive.
Cc1ccc(C(=O)Nc2cccc(-c3nc(CNC(=O)c4ccc5ccccc5n4)c(C)o3)c2)s1 was read as FMDV antiviral inactive.
CC(C)n1ncc2c(C(=O)Nc3ccc(S(N)(=O)=O)cc3)cc(C3CC3)nc21 was read as HCV inh inactive, HCMV antiviral inactive, FMDV antiviral inconclusive and SARS PLpro yeast inactive.
For COc1ccc(N(C)C(=O)c2cc3c(s2)-c2ccc(Cl)cc2S(=O)(=O)C3)c(OC)c1 the results were HCV inh inconclusive, HCMV antiviral inconclusive, FMDV antiviral 28.2µM and SARS PLpro yeast inactive.
`COC(=O)c1cn(CCOc2ccccc2)c2ccccc12` gave HCV inh 13µM, HCMV antiviral inactive, Marburg entry inh inactive, FMDV antiviral inactive, Lassa entry inh inconclusive and SARS PLpro yeast inactive.
Screening CC(=O)Cn1ncc(Br)c(Br)c1=O returned HCV inh inconclusive, HCMV antiviral -105, Marburg entry inh inconclusive, FMDV antiviral inconclusive, Lassa entry inh inconclusive and SARS PLpro yeast inactive.
CCN1C(=O)[C@H]2[C@H]3[C@H](O)[C@H](O)C/C(=N/OCC[C@H]4C=C[C@H](OC(C)=O)[C@@H](COC(C)=O)O4)[C@@H]3CC[C@@H]2C1=O was read as Marburg entry inh inactive.
For COc1cc(C(C[N+](=O)[O-])c2c(C)cc3ccccn23)ccc1O (stereo unspecified) the results were HCV inh inconclusive, HCMV antiviral -64.4, Marburg entry inh inactive, FMDV antiviral 22.4µM and SARS PLpro yeast inactive.
For CC(=O)c1ccc(-c2cccc([C@H]3[C@@H]4C=CC[C@@H](C)[C@@H]4C(=O)N3Cc3ccccc3)c2)cc1 the results were HCV inh 11.2µM, HCMV antiviral inactive, FMDV antiviral inactive and SARS PLpro yeast inactive.
Screening CCNc1nc(C)c2cc(Br)c(=O)n(CC)c2n1 returned HCV inh 8.9µM, HCMV antiviral inactive, Marburg entry inh inconclusive, FMDV antiviral inactive, Lassa entry inh inconclusive and SARS PLpro yeast inactive.
Screening O=C(NCCNc1ccc([N+](=O)[O-])cc1)c1ccccc1Cl returned HCMV antiviral inactive and FMDV antiviral inactive.
For CN(c1cc2c(c3c1ccn3C)C1CCC2O1)C(C)(C)C (stereo unspecified) the results were Lassa entry inh 3.5µM.
O=C(CCCc1nc2ccccc2s1)N1CCN(S(=O)(=O)c2cccs2)CC1 was read as HCV inh inconclusive, HCMV antiviral inactive, Marburg entry inh 10µM, FMDV antiviral inconclusive, Lassa entry inh inconclusive and SARS PLpro yeast inactive.
